Results: PubChem BioAssay (NCATS)
Inconclusive results are not listed. Active and inactive are the calls of the source. Calls come from the whole dose curve; as a rule, active = well fitted curve in the direction sought with a large enough effect; inconclusive = small, poorly fitted or top-dose-only effect, or another doubt; inactive = no such curve, though single readings can be large; an effect the other way counts as inactive or inconclusive.

Key:
[1] = SW1088 Cancer Cell Toxicity qHTS against the NCATS CANVASS Library (AID 1347350); conditions: SW1088 viability, CellTiter-Glo luminescence, 72 h; at 38.3 µM (top of the series); note: nearly all actives have a fitted effect of over 75% in size
From the text: (§1) Natural products and their derivatives continue to be wellsprings of nascent therapeutic potential. However, many laboratories have limited resources for biological evaluation, leaving their previously isolated or synthesized compounds largely or completely untested. To address this issue, the Canvass library of natural products was assembled (https://tripod.nih.gov/canvass), in collaboration with academic and industry researchers, for quantitative high-throughput screening (qHTS) across a diverse set of cell-based and biochemical assays. The pure (>85% purity by liquid chromatography/mass spectrometry [LC/MS]) Canvass library of 346 natural products were submitted by 45 academic laboratories and companies around the world. […] The library was formatted into 1536-well plates and evaluated in 50 qHTS (in an 11-pnt concentration series) bioassays with broad scope of disease-relevant mechanisms. The resulting data set from 50 different assays was then systematically analyzed to identify overall trends and specific natural products with interesting biological activities. […]
Cancer Cell Toxicity protocol for cell lines COV-362, OV-KATE, OV-SAHO, UWB1.289, UWB1.289-WTBRCA1, HEK-293, HPAF-II, Panc-1005, SW1088, or U-118MG. […] Luminescence signal was acquired via the ViewLux plate reader (PerkinElmer) using a clear filter, 2 second exposure and 2x binning settings.

[2] = U-118MG Cancer Cell Toxicity qHTS against the NCATS CANVASS Library (AID 1347351)
Summary of the method: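 Viability was assessed by adding CellTiter-Glo reagent to treated cultures and reading luminescence after 15min at room temperature. Treatment lasted 72 h at 37 degrees C/5% CO2, using an 11-point series on 1000 cells/well.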

[3] = COV-362 Cancer Cell Toxicity qHTS against the NCATS CANVASS Library (AID 1347352)
From the text: as §1
Cancer Cell Toxicity COV-362, OV-KATE, OV-SAHO, UWB1.289, UWB1.289-WTBRCA1, HEK-293, HPAF-II, Panc-1005, SW1088, and U-118MG-screen protocol. […] Luminescence signal was acquired via the ViewLux plate reader (PerkinElmer) using a clear filter, 2 second exposure and 2x binning settings.

[4] = A2780 Cisplatin Sensitive Ovarian Cancer Cell Toxicity qHTS against the NCATS CANVASS Library (AID 1347353); conditions: A2780 ovarian cancer viability, ATPLite luminescence, 72 h; at 46.1 µM (top of the series); note: nearly all actives have a fitted effect of over 60% in size
Summary of the method: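 750 cells/well, 4 h settle; 11-pt cpd titration; 72 h, 37 °C, 5% CO2; ATPLite 10 min RT; luminescence read.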

[5] = UWB1.289-WTBRCA1 Cancer Cell Toxicity qHTS against the NCATS CANVASS Library (AID 1347354)
Summary of the method: (§2)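 1000 cells/well, 4 h pre-incubation 37 °C/5% CO2; 11-pnt titration; 72 h; CellTiter-Glo 15 min RT, luminescence.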

[6] = HEK-293 Cancer Cell Toxicity qHTS against the NCATS CANVASS Library (AID 1347355); conditions: HEK-293 viability, CellTiter-Glo luminescence, 72 h; at 46.1 µM (top of the series); note: nearly all actives have a fitted effect of over 65% in size
Summary of the method: as §2

[7] = HPAF-II 24hr Apoptosis Induction qHTS against the NCATS CANVASS Library (AID 1347356)
From the text: Natural products and their derivatives continue to be wellsprings of nascent therapeutic potential. However, many laboratories have limited resources for biological evaluation, leaving their previously isolated or synthesized compounds largely or completely untested. To address this issue, the Canvass library of natural products was assembled (https://tripod.nih.gov/canvass), in collaboration with academic and industry researchers, for quantitative high-throughput screening (qHTS) across a diverse set of cell-based and biochemical assays. The pure (>85% purity by liquid chromatography/mass spectrometry [LC/MS]) Canvass library of 346 natural products were submitted by 45 academic laboratories and companies around the world. […] The library was formatted into 1536-well plates and evaluated in 50 qHTS (in an 11-pnt concentration series) bioassays with broad scope of disease-relevant mechanisms. The resulting data set from 50 different assays was then systematically analyzed to identify overall trends and specific natural products with interesting biological activities. […] The luminescence is proportional to the amount of caspase activity in the assay reaction. […]
Cancer Cell Apoptosis Assay 1. […] Luminescence signal was acquired via the ViewLux plate reader (PerkinElmer) using a clear filter, 20 second exposure and 2x binning settings.

[8] = HEK293 18hr Apoptosis Induction qHTS against the NCATS CANVASS Library (AID 1347357)
Summary of the method: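 Natural products applied to HEK293 for 18 hr; Caspase-Glo 3/7 readout.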

[9] = HPAF-II 12hr Apoptosis Induction qHTS against the NCATS CANVASS Library (AID 1347358)
Summary of the method: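 Caspase-Glo 3/7 luminescence (DEVD substrate) reports caspase activity in HPAF-II cells after 12 h compound treatment at 37 degrees C. Compounds were tested in an 11-point series. Doxorubicin served as control.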

[10] = HEK293 24hr Apoptosis Induction qHTS against the NCATS CANVASS Library (AID 1347359)
Summary of the method: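 HEK293 cells, 500 per well, exposed to an 11-point compound series for 24 hours at 37 degrees C. Caspase 3/7 activity read by Caspase-Glo luminescence (DEVD substrate) after 15 min at room temperature.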

Measured: outcome

NCCc1c[nH]c2ccccc12
inactive: all assays above

NCCc1c[nH]c2ccc(O)cc12
inactive: all assays above
